Reference: PubChem BioAssay (NCI)
About 79,000 compounds went through this panel and 15% of them were active in at least one assay; those are over-represented in the sample as a whole. Calls of active or inactive are those of the source. No stated cut-off is given here; in the data, active means growth inhibition above about 70%; inactive means the rest.

Tests used:
[1] = NCI Yeast Anticancer Drug Screen. Data for the rad50 strain (AID 155);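 further: 0% = growth of vehicle-only cultures of the same strain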; details: S. cerevisiae rad50 strain growth inhibition; at 50.0 µM; stronger effect = higher value
Summary of the method: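 Relative growth inhibition (compound vs vehicle) was measured in yeast with a defined repair-gene alteration.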

[2] = NCI Yeast Anticancer Drug Screen. Data for the mec2-1 strain (AID 157); details: S. cerevisiae mec2-1 strain, at 50.0 µM, stronger effect = higher value
Summary of the method: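 mec2-1 yeast strain, carrying an alteration in DNA damage repair or cell cycle control, was exposed to compounds; growth inhibition was measured relative to vehicle-treated controls.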

[3] = NCI Yeast Anticancer Drug Screen. Data for the sgs1 mgt1 strain (AID 161);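 further: 0% = growth of cultures given vehicle only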; details: S. cerevisiae sgs1 mgt1 strain, at 50.0 µM, stronger effect = higher value
Summary of the method: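 Growth of a repair-deficient yeast mutant was monitored after compound treatment and expressed as inhibition relative to vehicle-treated cultures.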

[4] = NCI Yeast Anticancer Drug Screen. Data for the cln2 rad14 strain (AID 165);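 further: 0% = growth equal to vehicle treated cultures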; details: S. cerevisiae cln2 rad14 strain, at 50.0 µM, stronger effect = higher value
Summary of the method: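 Yeast carrying cln2 and rad14 alterations (cell cycle control and DNA damage repair) were exposed to compounds. Growth inhibition was measured against vehicle-treated controls.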

[5] = NCI Yeast Anticancer Drug Screen. Data for the bub3 strain (AID 167); details: S. cerevisiae bub3 mutant strain, at 50.0 µM, stronger effect = higher value
Summary of the method: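 Screening used yeast with an engineered genetic alteration affecting cell cycle control. Compound-exposed cultures were compared with vehicle cultures, and reduced growth was taken as inhibition.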

[6] = NCI Yeast Anticancer Drug Screen. Data for the mlh1 rad18 strain (AID 175); details: S. cerevisiae mlh1 rad18 strain growth inhibition; at 50.0 µM; stronger effect = higher value
Summary of the method: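 Growth inhibition of the yeast strain was measured after compound exposure and expressed relative to vehicle-treated controls. The strain carries defined defects in DNA damage repair.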

| Compound | growth inhibition [1] | growth inhibition [2] | growth inhibition [3] | growth inhibition [4] | growth inhibition [5] | growth inhibition [6] |
| --- | --- | --- | --- | --- | --- | --- |
| CCc1ccc(NC(=O)c2cc(OC)c(OC)c(OC)c2)cc1 | 1.1% (inactive) | 29.4% (inactive) | 2.6% (inactive) | -12.3% (inactive) | 17.5% (inactive) | 29.2% (inactive) |
| CC(=O)NNc1nc(C)c(C(=O)/C=C/c2ccc(/C=C/C(=O)c3sc(NNC(C)=O)nc3C)cc2)s1 | -29.6% (inactive) | -3.4% (inactive) | -37.6% (inactive) | 6.25% (inactive) | -13.2% (inactive) | -35.1% (inactive) |
| O=C1Nc2ccccc2C2Cc3c([nH]c4ccccc34)CC12 (stereo unspecified) | 47% (inactive) | 20.1% (inactive) | 3.8% (inactive) | 31.1% (inactive) | 7.4% (inactive) | 20.9% (inactive) |
| CCOC(=O)CCCCN(CC)CCCCC(=O)OCC | 2.65% (inactive) | -1.5% (inactive) | 11.1% (inactive) | -2.25% (inactive) | 16.6% (inactive) | -19.6% (inactive) |
| COC(=O)N1C(c2ccccc2)C=CC(c2ccccc2)N1C(=O)OC (stereo unspecified) | 12.7% (inactive) | 11.2% (inactive) | 10.2% (inactive) | 4.3% (inactive) | 17% (inactive) | 18.2% (inactive) |
| O=C(O)/C(Cl)=C(\Cl)C(=O)NC1C2CC3CC(C2)CC1C3 (stereo unspecified) | 14.4% (inactive) | 10.3% (inactive) | 13.8% (inactive) | 28.8% (inactive) | 3.6% (inactive) | 19.6% (inactive) |
| COc1ccc2c(c1)C/C(=C\c1cccc3ccccc13)C2=O | -51.9% (inactive) | -19.3% (inactive) | -0.15% (inactive) | -23.1% (inactive) | 28.1% (inactive) | -0.7% (inactive) |
| CC(=O)Oc1ccc(-c2c3ccccc3cc3c2ccc2ccccc23)cc1 | 1.75% (inactive) | -10.4% (inactive) | -9.85% (inactive) | -5.05% (inactive) | -2.7% (inactive) | -28.3% (inactive) |
| CCCCc1c(OC)cc(O)c2c1C(=O)c1[nH]c(C(=O)O)c(O)c(=O)c1C2=O | -16.6% (inactive) | -19.3% (inactive) | -13.9% (inactive) | -11.7% (inactive) | -10.9% (inactive) | -5.75% (inactive) |
| CC1(C)COCN1COCCOCN1COCC1(C)C | 10.2% (inactive) | -18% (inactive) | -1.55% (inactive) | 7.05% (inactive) | -25.9% (inactive) | -56.6% (inactive) |
| CC(C)(C)[Si](C)(C)OC1C(=O)C[C@H]2CCCC[C@@H]12 (stereo partly specified) | -6.75% (inactive) | 0.85% (inactive) | -1.75% (inactive) | 17.1% (inactive) | 10.2% (inactive) | 22.3% (inactive) |
| O=C1C(c2cnc3c(n2)CCC=C3)=C(O)c2ccccc21 | -1.15% (inactive) | -7.8% (inactive) | -6.6% (inactive) | -84.2% (inactive) | -16.7% (inactive) | -0.65% (inactive) |
| C/C(Cc1ccccc1)=N\NS(=O)(=O)c1ccc(C)cc1 | 44.4% (inactive) | -2.15% (inactive) | 35.9% (inactive) | 8.85% (inactive) | 1.1% (inactive) | 34.6% (inactive) |
| CC(=O)/C(=C\c1ccc([N+](=O)[O-])o1)C(=O)CCN(C)C | 25.1% (inactive) | 38.4% (inactive) | 63% (inactive) | 22.9% (inactive) | 39.5% (inactive) | 84.8% (active) |
| CCOC(=O)c1c(/N=C/c2ccc(N(C)C)cc2)sc2c1CCCC2 | 14.2% (inactive) | 13.8% (inactive) | 17.3% (inactive) | 23.6% (inactive) | 17.8% (inactive) | 5.85% (inactive) |
| O=S(=O)(O)c1cc(O)ccc1O.O=S(=O)(O)c1cc(O)ccc1O.[NH-]C1CCCCC1[NH-].[Pt+2] | 17.6% (inactive) | -4.85% (inactive) | -5.2% (inactive) | 4.8% (inactive) | -0.85% (inactive) | -3.25% (inactive) |
| COc1cc(-c2oc3ccccc3c(=O)c2O)cc(OC)c1OC | -29.6% (inactive) | -51.8% (inactive) | -16.3% (inactive) | -22.8% (inactive) | -42% (inactive) | -14.1% (inactive) |
| CN1CCC(c2ccccc2)(c2ccccc2)OC1 | 3.7% (inactive) | 6.85% (inactive) | 6.9% (inactive) | -8.45% (inactive) | 9.95% (inactive) | 5.15% (inactive) |

| Compound | growth inhibition [1] | growth inhibition [2] | growth inhibition [3] | growth inhibition [4] | growth inhibition [5] | growth inhibition [6] |
| --- | --- | --- | --- | --- | --- | --- |
| Cc1noc2cccc(OCc3ccccc3)c12 | -32.2% (inactive) | -40.5% (inactive) | 5.4% (inactive) | -0.6% (inactive) | 17.4% (inactive) | -9.2% (inactive) |
| O=c1[nH]c2ccc(Br)cc2cc1Br | 21.9% (inactive) | -9% (inactive) | 0.3% (inactive) | 6.65% (inactive) | 2.45% (inactive) | 20.8% (inactive) |
| CCC1(C)N=C(C)C(C)S1 (stereo unspecified) | -7.6% (inactive) | -1.3% (inactive) | -13.7% (inactive) | 4.9% (inactive) | -16.3% (inactive) | 6.2% (inactive) |
| COC(=O)/C(=N/O)C(C(=O)C=C(C)C)C(=O)C(=O)Nc1nc2ccc([N+](=O)[O-])cc2s1 (stereo unspecified) | 18% (inactive) | -4.55% (inactive) | 10% (inactive) | -58.8% (inactive) | 5.95% (inactive) | 6.25% (inactive) |
| O=C(O)CNc1ncnc2[nH]ncc12 | 7% (inactive) | -25.1% (inactive) | 2.85% (inactive) | 3.8% (inactive) | -8.1% (inactive) | 6% (inactive) |
| O=C(O)CCCCC(=O)c1ccccc1 | 30.6% (inactive) | 12.2% (inactive) | 21% (inactive) | -0.25% (inactive) | 26.6% (inactive) | 24.9% (inactive) |
| O=S(=O)([O-])[O-].O=c1[nH]cnc2[nH]ncc12.O=c1[nH]cnc2[nH]ncc12.[Cu+2] | -22.1% (inactive) | -7.95% (inactive) | -47.2% (inactive) | -32% (inactive) | -18.7% (inactive) | -18.1% (inactive) |
| COc1ccc(C2=Nc3ccccc3NC(=O)C2)cc1 | -10.2% (inactive) | -20.9% (inactive) | -12.6% (inactive) | 11.4% (inactive) | -17.1% (inactive) | -19.9% (inactive) |
| COC(=O)CCCN1C(=O)c2ccccc2C1=O | -8.15% (inactive) | -12.7% (inactive) | -20.8% (inactive) | -69.8% (inactive) | 5.6% (inactive) | -3.95% (inactive) |
| COCCCn1cnn2c(=O)c3ccccc3nc2c1=O | -12% (inactive) | 2.85% (inactive) | 23.8% (inactive) | 12.4% (inactive) | 21.3% (inactive) | 6.25% (inactive) |
| NC(=O)CCCC(C(N)=O)(c1ccccc1)c1ccccc1 | 9.2% (inactive) | 13.3% (inactive) | 3.25% (inactive) | -11.2% (inactive) | -7.15% (inactive) | -3.9% (inactive) |
| COC(=O)c1ncn(Cc2ccccc2)c1O (tested in a mixture with another compound) | 8.7% (inactive) | -2.2% (inactive) | 8.55% (inactive) | 16.3% (inactive) | 8.15% (inactive) | 36% (inactive) |
| CCCCCCCCCCCOC(=O)CCl | 1.4% (inactive) | -13% (inactive) | -16.9% (inactive) | -12.3% (inactive) | -12.8% (inactive) | -7.4% (inactive) |
| COc1ccc(NC(=O)CN)cc1 | 1.3% (inactive) | -9.9% (inactive) | 0.2% (inactive) | -2.55% (inactive) | 7.6% (inactive) | 0.7% (inactive) |
| O=C(O)CSc1cc(Br)c(Br)cc1C(=O)O | 6.05% (inactive) | -11.3% (inactive) | -0.85% (inactive) | 9.5% (inactive) | 9.8% (inactive) | -15.9% (inactive) |
| Cc1cccc2c(SCCCCCCSc3c4ccccc4nc4c(C)cccc34)c3ccccc3nc12 | -2.25% (inactive) | -8.1% (inactive) | -26.7% (inactive) | -21.5% (inactive) | -2.7% (inactive) | 7.05% (inactive) |
| COc1cc(NC(C)CCCNC(C)C)c2nccc(C)c2c1 (stereo unspecified) | 17.4% (inactive) | 16.3% (inactive) | 20.9% (inactive) | 3.25% (inactive) | 11.6% (inactive) | 27.9% (inactive) |
| NC(N)=Nc1ccccc1OC1OC(CO)C(O)C(O)C1O (stereo unspecified) | -12.4% (inactive) | 16.1% (inactive) | 2.55% (inactive) | -50.5% (inactive) | -7% (inactive) | -2.25% (inactive) |
